{"source": "PubChem BioAssay (NCI)", "note": "This is part of a sample that, as a whole, favours compounds with a hit. Of some 83,000 tested, about 20% had one in any assay.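 In brief: 96-well plates, 48 h treatment, single concentration, percent growth endpoint.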 Activity calls are given as the source filed them. How the source made its calls: active means growth percent below 10; inactive means the rest."}
{"test_system": "SNB-19 CNS", "assay": "NCI-60 one-dose screen, 48 h (100 = growth as untreated, 0 = no growth, -100 = all killed)", "conditions": "10 µM unless noted"}
{"smiles": "CNCc1cccc2c1OCCOCCOCCN(CCN1CCOCC1)S(=O)(=O)c1ccc(cc1)-c1cnc(N)c(n1)C(=O)N2", "growth": "76.3% (inactive)"}
{"smiles": "Cc1cnc(-c2ccc(-c3ccc(NC(=O)Nc4c(F)cc(F)cc4F)cc3F)c3c2C(=O)NC3)[nH]1", "growth": "41.9% (inactive)"}
{"smiles": "Cc1cc(C)c(NC(=O)c2sc3nc4c(cc3c2N)CCCCCC4)c(C)c1", "growth": "49.1% (inactive)"}
{"smiles": "O=C1NN(c2ccccc2)C(c2ccc3c(c2)OCO3)N2CCC[C@@H]12", "note": "(some centres not stated)", "growth": "103% (inactive)"}
{"smiles": "C=C1C(=O)O[C@H]2[C@H]1CC/C(COC(=O)CCCCCCCCC(=O)OC/C1=C/CC[C@@]3(C)O[C@H]3[C@H]3OC(=O)C(=C)[C@@H]3CC1)=C\\CC[C@@]1(C)O[C@@H]21", "growth": "43.8% (inactive)"}
{"smiles": "COc1ccc(C2N(c3cc(OC)c(OC)c(OC)c3)C(=O)C2(F)F)cc1F", "note": "(configuration not stated)", "growth": "52.9% (inactive)"}
{"smiles": "C=C1C(=O)O[C@H]2[C@H]1CC/C(COC(=O)CCCCCCC(=O)OC/C1=C/CC[C@@]3(C)O[C@H]3[C@H]3OC(=O)C(=C)[C@@H]3CC1)=C\\CC[C@@]1(C)O[C@@H]21", "growth": "65.9% (inactive)"}
{"smiles": "O=c1nc(-c2ccccc2)c2cc(-c3ccc(N4CCCC4)nc3)ccc2[nH]1", "growth": "66.4% (inactive)"}
{"smiles": "O=C(Nc1nc(-c2ccccc2)cs1)c1cc(-c2ccc(Br)cc2)nc2ccccc12", "growth": "79.2% (inactive)"}
{"smiles": "COc1ccc2nc3c(n2c1)C(=O)C(=O)c1ccccc1-3", "growth": "-30.9% (active)"}
{"smiles": "C=C1C(=O)O[C@H]2[C@H]1CCC(/C=N/c1ncc(Br)cc1N)=C\\CC[C@@]1(C)O[C@@H]21", "growth": "44.2% (inactive)"}
{"smiles": "COC(=O)c1ccc(NC(=O)CSc2nc(-c3ccc(F)cc3)nc3ccccc23)cc1", "growth": "80.2% (inactive)"}
{"smiles": "COc1ccc(C2C(c3ccccc3)C(=O)N2c2cc(OC)c(OC)c(OC)c2)cc1I", "note": "(configuration not stated)", "growth": "33.4% (inactive)"}
{"smiles": "O=[N+]([O-])c1cccc(CN(Cc2cccc([N+](=O)[O-])c2O)c2ccccc2)c1O", "growth": "92% (inactive)"}
{"smiles": "Nc1c(C(=O)Nc2ccccn2)sc2nc3c(cc12)CCCCCC3", "growth": "22.3% (inactive)"}
{"smiles": "C[C@]12CC[C@@H]3c4ccc(O)cc4CC[C@H]3[C@@H]1C[C@H](O)C2", "growth": "66.2% (inactive)"}
{"smiles": "COCCOCCOCc1n(Cc2ccc3ccccc3c2)c2ccccc2[n+]1Cc1ccc2ccccc2c1", "growth": "23% (inactive)"}
{"smiles": "COc1ccc(C(=O)c2cc(F)c(F)c(OC)c2F)cc1OC(=O)CCl", "growth": "39.1% (inactive)"}
{"smiles": "Nc1cccc(C(=O)Nc2ccc3c(O)c(N=Nc4ccc(N=Nc5ccc(S(=O)(=O)O)cc5)cc4)c(S(=O)(=O)O)cc3c2)c1", "growth": "106% (inactive)"}
{"smiles": "O=C(Nc1ccccc1)NS(=O)(=O)c1c[nH]c(=S)[nH]c1=O", "growth": "106% (inactive)"}
{"smiles": "CC(C)CSc1nc(Nc2ccccc2)c(C#N)c(-c2ccc(F)cc2)n1", "growth": "5.61% (active)"}
{"smiles": "CC(C)(C#N)c1cc(F)cc(C(=O)Nc2cc(Nc3ncccc3-c3ncnc4nc[nH]c34)ccc2F)c1", "growth": "58% (inactive)"}
{"smiles": "COc1c(O)cc2oc3cc(O[C@@H]4OC(C)[C@@H](O)[C@H](O)C4O)c(CC=C(C)C)c(O)c3c(=O)c2c1CC=C(C)C", "note": "(some centres not stated)", "growth": "102% (inactive)"}
{"smiles": "O=C(CCCC(=O)Nc1ccc(-n2nnc3cc(Cl)c(Cl)cc32)cc1)Nc1ccc(-n2nnc3cc(Cl)c(Cl)cc32)cc1", "growth": "29.8% (inactive)"}
{"smiles": "Cn1cc(-c2ccc3c(c2)ncn3-c2ccc(CC(=O)Nc3cc(C(C)(C)C)on3)cc2)cn1", "growth": "58.5% (inactive)"}
{"smiles": "CCC1S/C(=N\\N=C(/C)c2ccc[nH]2)N(c2ccccc2)C1=O", "note": "(configuration not stated)", "growth": "106% (inactive)"}
{"smiles": "CC(=O)ON1CCCC(P(=O)(OCOC(=O)C(C)(C)C)OCOC(=O)C(C)(C)C)C1=O", "note": "(configuration not stated)", "growth": "-7.66% (active)"}
{"smiles": "Cc1cccc(C)c1Nc1nnc(-c2ccc(F)cc2)o1", "growth": "104% (inactive)"}
{"smiles": "COc1ccc(C2=NN(c3ccc(S(N)(=O)=O)cc3)C(c3ccc(Cl)cc3)C2)c(O)c1", "note": "(configuration not stated)", "growth": "85.3% (inactive)"}
{"smiles": "CC(=O)Nc1nc2c(c(N)c1C#N)C(c1cccc(Cl)c1)C1=C(CCCC1=O)N2c1sc2c(c1C#N)CCCC2", "note": "(configuration not stated)", "growth": "69.7% (inactive)"}
{"smiles": "C#Cc1ccccc1NC(=O)c1sc2nc3c(cc2c1N)CCCCCC3", "growth": "76.5% (inactive)"}
{"smiles": "C=C(C)[C@@H]1CC[C@]2(C(=O)N3CCN(C)CC3)CC[C@]3(C)[C@H](CC[C@@H]4[C@@]5(C)C/C(=C/c6ccco6)C(=O)C(C)(C)[C@@H]5CC[C@]43C)[C@@H]12", "growth": "80.1% (inactive)"}
{"smiles": "CCCCC(=O)Nc1c(C(=O)Nc2ccccc2)sc2nc3c(cc12)C(OC(=O)CCCC)CCC3", "note": "(configuration not stated)", "growth": "97.2% (inactive)"}
{"smiles": "C#CC[C@@H]1C[C@]2(C)[C@H]3CC[C@@H]4[C@H]5[C@H](C(=C)C)CC[C@]5(C(=O)O)CC[C@@]4(C)[C@]3(C)CC[C@H]2C(C)(C)[C@H]1O", "growth": "56.8% (inactive)"}
{"smiles": "Cc1ccc(-c2nc(C#N)c(S(=O)(=O)N(C)CCO)o2)cc1", "growth": "86.5% (inactive)"}
{"smiles": "FC(F)(F)c1ccc2c(Nc3cccc(C4CC(c5ccccc5)=NN4c4ccc(Cl)cc4)c3)ccnc2c1", "note": "(configuration not stated)", "growth": "41.4% (inactive)"}
{"smiles": "COc1ccc2nc(-c3ccc(OC)c(OC)c3)cc(-c3nnc(SCC(=O)Nc4ccc(/C(C)=N\\O)cc4)n3-c3ccccc3)c2c1", "growth": "84.3% (inactive)"}
